In the supplement of paper PMC9492666 one finds relative cell viability data, which are given here for eleven compounds.

One experiment deals with HCC1937. Kind of experiment: relative cell viability, compound + RSL3, vs DMSO (fraction of DMSO control); higher = less growth inhibition. The settings on record: 72 h.
Another experiment relates to MDA-MB-231. The description is as above. Particulars: 72 h.
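Also: breast cancer cell viability read out with the CCK-8 kit after co-treatment of each compound with the ferroptosis inducer RSL3.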

For `O=C(NNc1ccccc1)c1ccncc1` [PluriSln 1] + COC(=O)c1ccc([C@H]2c3[nH]c4ccccc4c3C[C@H](C(=O)OC)N2C(=O)CCl)cc1 [RSL3], the relative cell viability in the experiment with HCC1937 amounted to 0.418; in the experiment with MDA-MB-231, 0.656.

`CC[C@H](C)C(=O)O[C@H]1CCC=C2C=C[C@H](C)[C@H](CC[C@@H]3C[C@@H](O)CC(=O)O3)[C@H]21` [Mevastatin] + COC(=O)c1ccc([C@H]2c3[nH]c4ccccc4c3C[C@H](C(=O)OC)N2C(=O)CCl)cc1 [RSL3]: the results for the relative cell viability in the experiment with HCC1937 and with MDA-MB-231 were 0.707 and 0.369, respectively.

As to `O=C(OC(C(F)(F)F)C(F)(F)F)N1CCC(C(O)(c2ccc3c(c2)OCO3)c2ccc3c(c2)OCO3)CC1` + COC(=O)c1ccc([C@H]2c3[nH]c4ccccc4c3C[C@H](C(=O)OC)N2C(=O)CCl)cc1 [RSL3], the relative cell viability in the experiment on HCC1937 and in the experiment on MDA-MB-231 was 0.551 throughout.

On to `NC(=O)c1ncn([C@@H]2O[C@H](CO)[C@@H](O)[C@H]2O)c1N` [AICAR (Acadesine)] + COC(=O)c1ccc([C@H]2c3[nH]c4ccccc4c3C[C@H](C(=O)OC)N2C(=O)CCl)cc1 [RSL3], for which the values for the relative cell viability in the experiment on HCC1937 and with MDA-MB-231 were 0.646 and 0.584, respectively.

In the case of `CC(C)CCC[C@@H](C)[C@H]1CC[C@H]2[C@@H]3CC=C4C[C@@H](O)CC[C@]4(C)[C@H]3CC[C@]12C` [Cholesterol] + COC(=O)c1ccc([C@H]2c3[nH]c4ccccc4c3C[C@H](C(=O)OC)N2C(=O)CCl)cc1 [RSL3], the relative cell viability in the experiment with HCC1937 turned out to be 0.8; in the experiment with MDA-MB-231, 0.611.

For `CN(C(=O)n1cnc(-c2ccc[n+]([O-])c2)c1)C1CCCCC1` + COC(=O)c1ccc([C@H]2c3[nH]c4ccccc4c3C[C@H](C(=O)OC)N2C(=O)CCl)cc1 [RSL3], the values for the relative cell viability with HCC1937 and with MDA-MB-231 were 0.292 and 0.526, respectively.

In the case of `CCCCCCCCCCC#CC#CCCCCCCCCC(=O)O` [10,12-Tricosadiynoic acid] + COC(=O)c1ccc([C@H]2c3[nH]c4ccccc4c3C[C@H](C(=O)OC)N2C(=O)CCl)cc1 [RSL3], the relative cell viability in the experiment on HCC1937 is 0.4; in the experiment with MDA-MB-231, 0.634.

As for `Nc1ncnc2c1ncn2[C@@H]1O[C@H](COP(=O)(O)O)[C@@H](O)[C@H]1O` [Adenosine 5'-monophosphate] + COC(=O)c1ccc([C@H]2c3[nH]c4ccccc4c3C[C@H](C(=O)OC)N2C(=O)CCl)cc1 [RSL3], the relative cell viability in the experiment with HCC1937 is 0.597; in the experiment on MDA-MB-231 it was 0.485.

For the compound `NC(CO)C(=O)O` (racemic) [DL-Serine] + COC(=O)c1ccc([C@H]2c3[nH]c4ccccc4c3C[C@H](C(=O)OC)N2C(=O)CCl)cc1 [RSL3], the figures for the relative cell viability with HCC1937 and in the experiment on MDA-MB-231 were 0.399 and 0.594, respectively.

With `O=C(O)CCCc1cc2cc(Cl)ccc2n1S(=O)(=O)c1ccc2ncsc2c1` [Lanifibranor] + COC(=O)c1ccc([C@H]2c3[nH]c4ccccc4c3C[C@H](C(=O)OC)N2C(=O)CCl)cc1 [RSL3], the results for the relative cell viability in the experiment with HCC1937 and in the experiment with MDA-MB-231 were 0.464 and 0.786, respectively.

Turning to `CC(C)c1cc(C(C)C)c(CC(=O)NS(=O)(=O)Oc2c(C(C)C)cccc2C(C)C)c(C(C)C)c1` [Avasimibe] + COC(=O)c1ccc([C@H]2c3[nH]c4ccccc4c3C[C@H](C(=O)OC)N2C(=O)CCl)cc1 [RSL3], the relative cell viability came to 0.322 in the experiment with HCC1937 and 0.511 in the experiment with MDA-MB-231.
